Results reported in the supplement of paper PMC11732987, “Enantioselective OTUD7B fragment discovery through chemoproteomics screening and high-throughput optimisation” (Communications Chemistry, 2025).

Experiments:
Test in all cases: log2 ratio of Biotin-Ahx-Ub-VS probe labelling (fragment/DMSO); higher = less target engagement (more negative = stronger competition), active = hit call of the paper (q ≤ 0.05, log2 ratio ≤ -1)
Conditions in all cases: compound concentration: 200 uM; treatment time: 3 h
[1] = target: T1, USP19 (UniProt O94966)
T1 sequence (whole entry): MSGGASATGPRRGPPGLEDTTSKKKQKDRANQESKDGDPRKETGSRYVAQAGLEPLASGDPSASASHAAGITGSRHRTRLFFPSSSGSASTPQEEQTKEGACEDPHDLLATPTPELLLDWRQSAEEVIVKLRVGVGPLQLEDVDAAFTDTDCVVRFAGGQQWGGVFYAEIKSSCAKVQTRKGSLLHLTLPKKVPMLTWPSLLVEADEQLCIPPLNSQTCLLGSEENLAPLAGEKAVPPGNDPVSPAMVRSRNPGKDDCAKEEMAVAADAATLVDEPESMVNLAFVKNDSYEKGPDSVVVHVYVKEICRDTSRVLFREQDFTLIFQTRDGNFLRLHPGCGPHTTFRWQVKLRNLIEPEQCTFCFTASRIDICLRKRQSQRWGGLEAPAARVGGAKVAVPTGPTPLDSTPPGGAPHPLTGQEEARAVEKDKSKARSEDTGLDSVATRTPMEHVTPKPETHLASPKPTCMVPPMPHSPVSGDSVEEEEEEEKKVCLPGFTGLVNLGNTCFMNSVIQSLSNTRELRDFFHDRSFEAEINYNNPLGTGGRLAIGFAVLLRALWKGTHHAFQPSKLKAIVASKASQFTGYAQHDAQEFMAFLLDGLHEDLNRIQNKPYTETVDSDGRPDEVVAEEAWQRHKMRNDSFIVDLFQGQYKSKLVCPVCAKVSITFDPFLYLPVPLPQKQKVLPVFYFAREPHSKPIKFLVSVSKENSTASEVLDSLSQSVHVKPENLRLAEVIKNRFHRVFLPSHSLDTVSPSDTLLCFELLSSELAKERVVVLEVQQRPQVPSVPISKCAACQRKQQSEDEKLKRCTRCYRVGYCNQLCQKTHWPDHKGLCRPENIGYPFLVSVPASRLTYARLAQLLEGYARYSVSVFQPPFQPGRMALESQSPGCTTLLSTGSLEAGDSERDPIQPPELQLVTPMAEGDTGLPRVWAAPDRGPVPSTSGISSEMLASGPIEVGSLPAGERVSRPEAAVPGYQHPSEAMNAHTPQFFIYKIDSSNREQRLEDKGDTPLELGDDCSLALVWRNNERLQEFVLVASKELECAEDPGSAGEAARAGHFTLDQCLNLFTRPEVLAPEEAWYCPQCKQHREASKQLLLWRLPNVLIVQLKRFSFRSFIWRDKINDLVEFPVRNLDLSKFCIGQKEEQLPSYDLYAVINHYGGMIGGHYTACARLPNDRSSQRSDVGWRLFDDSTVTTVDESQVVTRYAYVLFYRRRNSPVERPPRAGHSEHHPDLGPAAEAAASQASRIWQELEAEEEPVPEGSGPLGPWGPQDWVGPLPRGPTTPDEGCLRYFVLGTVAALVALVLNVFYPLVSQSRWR
Procedure, shortened: (§1)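 The table lists average log2 ratios of fragment over vehicle, from an unpaired t-test on global-median-normalised Spectronaut label-free quantities. Proteins with ≥2 unique peptides were used. Samples were HEK293T lysate (495 µg) treated in triplicate with fragment at 200 µM or vehicle for 3 h, then with Biotin-Ahx-Ub-VS (0.5 µM final) for 1 h, with labelled DUBs NeutrAvidin-enriched and run by diaPASEF LC-MS/MS.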

[2] = target: T2, USP22 (UniProt Q9UPT9)
T2 sequence (whole entry): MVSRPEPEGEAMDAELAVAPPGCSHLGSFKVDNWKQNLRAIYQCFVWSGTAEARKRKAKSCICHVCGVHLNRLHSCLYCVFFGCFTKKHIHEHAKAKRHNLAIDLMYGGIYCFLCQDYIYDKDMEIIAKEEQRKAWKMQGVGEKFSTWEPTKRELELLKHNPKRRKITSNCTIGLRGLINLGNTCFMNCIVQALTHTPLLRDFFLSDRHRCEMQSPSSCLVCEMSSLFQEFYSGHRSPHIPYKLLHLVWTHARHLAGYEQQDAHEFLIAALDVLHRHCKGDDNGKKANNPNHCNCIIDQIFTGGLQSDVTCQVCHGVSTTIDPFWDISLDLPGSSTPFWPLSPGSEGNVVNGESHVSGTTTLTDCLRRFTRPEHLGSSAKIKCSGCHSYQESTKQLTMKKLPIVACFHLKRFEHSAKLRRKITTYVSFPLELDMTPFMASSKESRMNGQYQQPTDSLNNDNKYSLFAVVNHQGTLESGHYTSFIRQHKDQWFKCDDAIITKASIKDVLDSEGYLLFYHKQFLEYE
Procedure, shortened: as §1

[3] = target: USP24 (UniProt Q9UPU5)
Procedure, shortened: as §1

[4] = target: T3, USP25 (UniProt Q9UHP3)
T3 sequence (whole entry): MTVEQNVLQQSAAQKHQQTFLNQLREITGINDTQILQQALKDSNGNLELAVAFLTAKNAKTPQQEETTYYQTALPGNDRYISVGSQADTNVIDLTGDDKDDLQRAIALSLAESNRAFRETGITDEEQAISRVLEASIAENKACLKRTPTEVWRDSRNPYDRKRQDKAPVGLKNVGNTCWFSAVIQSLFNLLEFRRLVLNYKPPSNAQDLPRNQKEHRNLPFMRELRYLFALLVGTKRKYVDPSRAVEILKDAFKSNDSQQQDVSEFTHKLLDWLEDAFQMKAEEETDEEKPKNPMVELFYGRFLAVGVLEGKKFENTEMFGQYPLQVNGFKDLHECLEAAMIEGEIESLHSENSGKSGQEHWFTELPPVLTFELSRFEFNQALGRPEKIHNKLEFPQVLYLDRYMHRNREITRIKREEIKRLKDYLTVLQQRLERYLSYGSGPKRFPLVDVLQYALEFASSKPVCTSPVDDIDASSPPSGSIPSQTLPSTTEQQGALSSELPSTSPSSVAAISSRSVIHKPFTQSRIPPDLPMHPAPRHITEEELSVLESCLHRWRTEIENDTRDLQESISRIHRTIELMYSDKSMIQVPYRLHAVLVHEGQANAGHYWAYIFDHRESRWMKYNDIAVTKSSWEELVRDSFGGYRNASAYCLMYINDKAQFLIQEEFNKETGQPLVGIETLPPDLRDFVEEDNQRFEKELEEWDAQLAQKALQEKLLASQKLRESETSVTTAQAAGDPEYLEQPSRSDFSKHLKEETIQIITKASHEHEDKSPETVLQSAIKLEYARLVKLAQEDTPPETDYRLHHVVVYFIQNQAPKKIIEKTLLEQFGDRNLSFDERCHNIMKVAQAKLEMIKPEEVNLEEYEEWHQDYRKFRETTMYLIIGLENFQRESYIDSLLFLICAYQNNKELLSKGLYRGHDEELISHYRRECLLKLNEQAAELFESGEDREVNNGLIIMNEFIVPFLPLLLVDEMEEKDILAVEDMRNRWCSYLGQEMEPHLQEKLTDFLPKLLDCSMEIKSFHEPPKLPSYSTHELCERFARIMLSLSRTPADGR
Procedure, shortened: as §1

[5] = target: T4, USP28 (UniProt Q96RU2)
T4 sequence (whole entry): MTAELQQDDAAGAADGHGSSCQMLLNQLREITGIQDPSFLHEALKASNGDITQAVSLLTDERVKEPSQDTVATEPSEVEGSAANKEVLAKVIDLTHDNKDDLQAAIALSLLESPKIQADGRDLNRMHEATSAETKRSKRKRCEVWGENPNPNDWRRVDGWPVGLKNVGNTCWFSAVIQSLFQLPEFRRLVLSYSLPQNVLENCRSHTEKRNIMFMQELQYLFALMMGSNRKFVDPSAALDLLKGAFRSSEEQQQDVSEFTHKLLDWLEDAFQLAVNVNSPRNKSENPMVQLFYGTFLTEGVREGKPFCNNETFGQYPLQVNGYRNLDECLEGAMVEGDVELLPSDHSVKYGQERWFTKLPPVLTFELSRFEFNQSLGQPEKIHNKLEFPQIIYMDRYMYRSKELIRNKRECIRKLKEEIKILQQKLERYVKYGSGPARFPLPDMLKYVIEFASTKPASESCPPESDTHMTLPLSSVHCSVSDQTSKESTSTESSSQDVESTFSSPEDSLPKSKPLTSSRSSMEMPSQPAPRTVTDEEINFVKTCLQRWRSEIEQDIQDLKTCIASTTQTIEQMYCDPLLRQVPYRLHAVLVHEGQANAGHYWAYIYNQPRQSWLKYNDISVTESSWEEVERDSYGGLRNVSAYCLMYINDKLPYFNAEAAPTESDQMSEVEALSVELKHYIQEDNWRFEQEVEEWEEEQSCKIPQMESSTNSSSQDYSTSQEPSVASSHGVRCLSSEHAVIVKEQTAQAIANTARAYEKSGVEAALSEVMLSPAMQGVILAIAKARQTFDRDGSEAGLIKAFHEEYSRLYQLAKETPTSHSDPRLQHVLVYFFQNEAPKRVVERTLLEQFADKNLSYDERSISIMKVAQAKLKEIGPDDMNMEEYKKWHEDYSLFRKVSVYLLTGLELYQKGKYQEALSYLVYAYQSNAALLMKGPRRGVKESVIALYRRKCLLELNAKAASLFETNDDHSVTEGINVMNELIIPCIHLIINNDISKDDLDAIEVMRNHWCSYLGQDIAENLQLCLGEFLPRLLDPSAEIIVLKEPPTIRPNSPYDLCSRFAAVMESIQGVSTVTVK
Procedure, shortened: as §1

Measured: log2 ratio of Biotin-Ahx-Ub-VS probe labelling

USP24, sequence (Q9UPU5 whole entry): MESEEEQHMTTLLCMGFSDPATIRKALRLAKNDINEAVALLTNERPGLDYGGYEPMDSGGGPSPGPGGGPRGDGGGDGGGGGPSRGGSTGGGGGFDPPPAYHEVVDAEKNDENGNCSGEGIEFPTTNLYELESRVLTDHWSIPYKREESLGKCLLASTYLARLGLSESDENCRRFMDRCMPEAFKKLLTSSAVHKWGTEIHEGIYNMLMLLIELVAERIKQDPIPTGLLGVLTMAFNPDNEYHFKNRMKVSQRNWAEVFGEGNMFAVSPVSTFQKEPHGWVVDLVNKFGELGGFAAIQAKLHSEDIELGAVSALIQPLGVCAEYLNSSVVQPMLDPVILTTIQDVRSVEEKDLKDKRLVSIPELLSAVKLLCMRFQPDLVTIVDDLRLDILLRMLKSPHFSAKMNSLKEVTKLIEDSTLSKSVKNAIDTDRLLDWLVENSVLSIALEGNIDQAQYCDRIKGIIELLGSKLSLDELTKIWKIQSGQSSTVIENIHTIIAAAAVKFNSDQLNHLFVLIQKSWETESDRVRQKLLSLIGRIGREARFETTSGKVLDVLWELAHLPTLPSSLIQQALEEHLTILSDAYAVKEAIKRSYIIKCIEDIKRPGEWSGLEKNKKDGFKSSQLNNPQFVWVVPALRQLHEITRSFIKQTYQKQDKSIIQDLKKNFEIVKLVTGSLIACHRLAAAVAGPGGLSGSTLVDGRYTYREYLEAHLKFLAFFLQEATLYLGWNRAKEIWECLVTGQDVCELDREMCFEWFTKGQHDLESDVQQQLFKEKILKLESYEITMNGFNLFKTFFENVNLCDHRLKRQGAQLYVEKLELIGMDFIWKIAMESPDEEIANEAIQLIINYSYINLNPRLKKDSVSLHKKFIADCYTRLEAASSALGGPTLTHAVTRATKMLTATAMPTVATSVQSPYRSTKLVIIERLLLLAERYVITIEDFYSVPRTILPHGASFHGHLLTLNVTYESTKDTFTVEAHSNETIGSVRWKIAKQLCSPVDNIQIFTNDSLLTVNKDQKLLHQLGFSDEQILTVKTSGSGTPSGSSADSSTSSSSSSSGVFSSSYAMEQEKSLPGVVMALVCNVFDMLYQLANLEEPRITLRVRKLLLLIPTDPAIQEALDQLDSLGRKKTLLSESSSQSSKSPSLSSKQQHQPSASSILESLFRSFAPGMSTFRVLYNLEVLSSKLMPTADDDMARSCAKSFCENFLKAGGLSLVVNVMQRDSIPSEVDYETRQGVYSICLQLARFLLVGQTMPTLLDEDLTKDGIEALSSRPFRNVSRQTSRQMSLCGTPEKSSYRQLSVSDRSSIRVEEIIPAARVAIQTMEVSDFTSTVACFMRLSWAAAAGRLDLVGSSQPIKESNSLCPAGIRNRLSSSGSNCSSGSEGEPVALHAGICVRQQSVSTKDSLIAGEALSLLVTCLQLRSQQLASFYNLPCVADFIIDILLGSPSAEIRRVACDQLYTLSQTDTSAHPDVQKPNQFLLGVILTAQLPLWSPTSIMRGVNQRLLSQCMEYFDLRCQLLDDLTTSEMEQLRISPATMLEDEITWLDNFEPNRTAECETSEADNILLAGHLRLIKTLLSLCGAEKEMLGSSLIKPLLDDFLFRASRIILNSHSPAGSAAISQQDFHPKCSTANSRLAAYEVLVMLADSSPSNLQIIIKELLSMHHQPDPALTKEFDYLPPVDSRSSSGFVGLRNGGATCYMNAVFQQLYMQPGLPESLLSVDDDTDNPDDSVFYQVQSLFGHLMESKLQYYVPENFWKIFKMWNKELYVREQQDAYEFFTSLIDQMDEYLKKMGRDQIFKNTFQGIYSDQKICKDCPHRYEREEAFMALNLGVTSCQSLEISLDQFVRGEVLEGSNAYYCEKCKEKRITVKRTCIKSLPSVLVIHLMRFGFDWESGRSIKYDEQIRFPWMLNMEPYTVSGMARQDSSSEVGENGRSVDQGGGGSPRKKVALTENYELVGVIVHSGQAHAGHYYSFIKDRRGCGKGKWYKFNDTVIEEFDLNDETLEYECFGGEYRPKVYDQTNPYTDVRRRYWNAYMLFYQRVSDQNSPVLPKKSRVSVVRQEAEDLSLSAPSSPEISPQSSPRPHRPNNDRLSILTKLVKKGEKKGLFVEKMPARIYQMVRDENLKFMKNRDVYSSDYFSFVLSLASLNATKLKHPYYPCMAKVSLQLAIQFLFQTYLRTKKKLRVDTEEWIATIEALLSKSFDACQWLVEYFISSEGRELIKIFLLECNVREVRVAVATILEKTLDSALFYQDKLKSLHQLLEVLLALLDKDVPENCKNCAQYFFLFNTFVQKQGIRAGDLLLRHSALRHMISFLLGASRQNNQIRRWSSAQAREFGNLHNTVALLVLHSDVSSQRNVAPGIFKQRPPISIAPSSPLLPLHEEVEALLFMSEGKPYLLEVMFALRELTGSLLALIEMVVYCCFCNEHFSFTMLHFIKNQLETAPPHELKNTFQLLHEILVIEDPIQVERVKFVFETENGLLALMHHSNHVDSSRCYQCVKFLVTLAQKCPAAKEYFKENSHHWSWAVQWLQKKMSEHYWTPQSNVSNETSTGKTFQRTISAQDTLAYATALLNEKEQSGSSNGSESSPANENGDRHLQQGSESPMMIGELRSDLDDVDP

O=C(CCl)NC1CCC2(CC1)OCCO2
inactive: [1] -0.189 | [2] -0.165 | [3] -0.301 | [4] -0.49 | [5] -0.665
